# Test results from publication PMC7862700, “An all-to-all approach to the identification of sequence-specific readers for epigenetic DNA modifications on cytosine”.
# How the values were obtained:
# Test in all cases: DAPPL (digital affinity profiling via proximity ligation, sequencing); 10 mM Tris-HCl pH 7.5, 50 mM NaCl, 1 mM DTT, 4% glycerol, room temperature, 30 min; GST-TFs on glutathione beads, 16-mer random dsDNA library, 0.1% formaldehyde crosslink after washing; high values mean tight binding
# FLI1 = target: T1, FLI1 (Homo sapiens, UniProt Q01543 1-452); conditions: protein: recombinant; tags: N-terminal GST; dsDNA, one strand shown
# T1 sequence: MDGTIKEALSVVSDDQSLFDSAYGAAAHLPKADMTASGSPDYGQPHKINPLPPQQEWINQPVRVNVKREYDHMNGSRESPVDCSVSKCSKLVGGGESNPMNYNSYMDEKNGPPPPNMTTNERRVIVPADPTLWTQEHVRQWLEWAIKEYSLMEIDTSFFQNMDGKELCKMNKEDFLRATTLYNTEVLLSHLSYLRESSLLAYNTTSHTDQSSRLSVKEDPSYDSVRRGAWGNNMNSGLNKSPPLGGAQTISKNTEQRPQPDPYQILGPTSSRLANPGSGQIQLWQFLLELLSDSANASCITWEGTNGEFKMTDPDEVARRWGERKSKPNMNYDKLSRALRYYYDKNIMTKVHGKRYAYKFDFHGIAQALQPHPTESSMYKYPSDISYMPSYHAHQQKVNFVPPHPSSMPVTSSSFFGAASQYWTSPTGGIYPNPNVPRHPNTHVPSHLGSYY
# Summary of the method: (§1)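 Human transcription factors carrying a GST fusion were produced in yeast, bound to glutathione beads, tagged with DNA barcodes and pooled together with a tag-only sample. Each pool was held with 200 nmole of a random double-stranded 16-mer DNA library in Tris/NaCl/DTT/glycerol buffer for 30 min at room temperature, then washed, crosslinked in 0.1% formaldehyde, proximity-ligated with BsaI/T4 ligase (1 h, 37 °C), PCR-amplified and sequenced on an Illumina NextSeq500. Binding signal is the read frequency of each hexamer for a given factor divided by its frequency in the tag-only sample.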
# ELK1 = target: T2, ELK1 (Homo sapiens, UniProt P19419 1-428); conditions: protein: recombinant; tags: N-terminal GST; dsDNA, one strand shown
# T2 sequence: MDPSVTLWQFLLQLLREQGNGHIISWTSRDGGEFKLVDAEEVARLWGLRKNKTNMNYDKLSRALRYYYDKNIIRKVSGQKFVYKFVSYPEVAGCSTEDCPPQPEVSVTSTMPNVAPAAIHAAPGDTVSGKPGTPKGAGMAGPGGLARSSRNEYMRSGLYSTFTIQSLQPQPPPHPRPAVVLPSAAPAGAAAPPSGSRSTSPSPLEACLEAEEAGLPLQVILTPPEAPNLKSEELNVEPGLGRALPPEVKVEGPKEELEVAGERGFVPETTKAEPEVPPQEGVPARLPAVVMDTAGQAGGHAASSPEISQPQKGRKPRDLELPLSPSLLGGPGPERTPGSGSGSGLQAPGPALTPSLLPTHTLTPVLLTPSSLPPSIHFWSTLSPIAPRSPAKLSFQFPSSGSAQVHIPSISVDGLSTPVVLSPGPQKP
# Summary of the method: as §1
# GABPA = target: T3, GABPA (Homo sapiens, UniProt Q06546 1-454); conditions: protein: recombinant; tags: N-terminal GST; dsDNA, one strand shown
# T3 sequence: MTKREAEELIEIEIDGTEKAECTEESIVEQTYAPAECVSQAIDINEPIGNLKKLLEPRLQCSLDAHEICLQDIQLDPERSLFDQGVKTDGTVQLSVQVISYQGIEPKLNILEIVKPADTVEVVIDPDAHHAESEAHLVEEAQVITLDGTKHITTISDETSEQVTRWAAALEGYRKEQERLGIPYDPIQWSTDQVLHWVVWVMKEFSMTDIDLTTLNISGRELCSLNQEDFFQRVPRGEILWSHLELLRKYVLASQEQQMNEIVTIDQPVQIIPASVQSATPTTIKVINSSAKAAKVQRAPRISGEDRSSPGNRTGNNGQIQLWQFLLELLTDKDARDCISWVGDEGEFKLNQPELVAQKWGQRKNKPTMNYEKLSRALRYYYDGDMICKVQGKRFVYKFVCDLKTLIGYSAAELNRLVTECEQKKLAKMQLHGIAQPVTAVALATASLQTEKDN
# Summary of the method: as §1
# ERG = target: T4, ERG (Homo sapiens, UniProt P11308 1-479); conditions: protein: recombinant; tags: N-terminal GST; dsDNA, one strand shown
# T4 sequence: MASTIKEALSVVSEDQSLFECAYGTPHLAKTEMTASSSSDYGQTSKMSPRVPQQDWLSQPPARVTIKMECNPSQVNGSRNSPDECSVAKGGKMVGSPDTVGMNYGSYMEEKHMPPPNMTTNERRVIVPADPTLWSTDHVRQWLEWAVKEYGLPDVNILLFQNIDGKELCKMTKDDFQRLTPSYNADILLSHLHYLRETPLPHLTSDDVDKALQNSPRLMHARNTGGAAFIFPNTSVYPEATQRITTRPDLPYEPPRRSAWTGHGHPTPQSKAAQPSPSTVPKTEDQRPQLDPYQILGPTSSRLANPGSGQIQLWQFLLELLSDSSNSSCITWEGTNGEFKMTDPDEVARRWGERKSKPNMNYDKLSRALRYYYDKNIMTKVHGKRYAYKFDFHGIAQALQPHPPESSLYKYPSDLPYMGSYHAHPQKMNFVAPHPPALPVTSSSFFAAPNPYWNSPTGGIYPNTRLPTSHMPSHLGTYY
# Summary of the method: as §1
# ELF1 = ELF1 (Homo sapiens, UniProt P32519 1-619); conditions: protein: recombinant; tags: N-terminal GST; dsDNA, one strand shown
# Sequence of ELF1 (P32519 whole entry): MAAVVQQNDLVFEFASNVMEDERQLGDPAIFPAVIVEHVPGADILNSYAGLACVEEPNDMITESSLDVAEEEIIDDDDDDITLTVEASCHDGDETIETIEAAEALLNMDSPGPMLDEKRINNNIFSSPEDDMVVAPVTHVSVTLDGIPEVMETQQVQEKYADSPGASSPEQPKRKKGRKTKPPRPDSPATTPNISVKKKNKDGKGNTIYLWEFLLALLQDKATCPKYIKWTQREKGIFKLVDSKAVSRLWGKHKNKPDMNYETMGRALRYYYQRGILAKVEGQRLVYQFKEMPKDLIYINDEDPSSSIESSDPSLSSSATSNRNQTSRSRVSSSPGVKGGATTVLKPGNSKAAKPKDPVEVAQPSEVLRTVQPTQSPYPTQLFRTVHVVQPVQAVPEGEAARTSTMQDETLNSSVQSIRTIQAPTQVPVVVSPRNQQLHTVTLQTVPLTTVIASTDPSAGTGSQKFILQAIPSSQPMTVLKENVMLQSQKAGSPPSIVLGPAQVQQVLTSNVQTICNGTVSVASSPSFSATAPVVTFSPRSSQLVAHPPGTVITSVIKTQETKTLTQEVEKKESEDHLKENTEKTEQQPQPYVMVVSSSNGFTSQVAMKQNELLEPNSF
# Summary of the method: as §1
# EHF = target: T5, EHF (Homo sapiens, UniProt Q9NZC4 1-300); conditions: protein: recombinant; tags: N-terminal GST; dsDNA, one strand shown
# T5 sequence: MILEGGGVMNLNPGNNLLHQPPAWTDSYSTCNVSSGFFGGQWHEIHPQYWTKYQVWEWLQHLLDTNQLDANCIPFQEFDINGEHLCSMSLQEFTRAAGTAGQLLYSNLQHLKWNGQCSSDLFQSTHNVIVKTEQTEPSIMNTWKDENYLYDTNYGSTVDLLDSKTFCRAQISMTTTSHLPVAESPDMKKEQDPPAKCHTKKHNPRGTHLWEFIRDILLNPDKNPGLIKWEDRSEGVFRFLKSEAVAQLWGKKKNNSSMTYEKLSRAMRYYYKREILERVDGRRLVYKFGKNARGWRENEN
# Summary of the method: as §1
# SPI1 = SPI1 (Homo sapiens, UniProt P17947 1-270); conditions: protein: recombinant; tags: N-terminal GST; dsDNA, one strand shown
# Summary of the method: as §1
# SPIB = SPIB (Homo sapiens, UniProt Q01892 1-262); conditions: protein: recombinant; tags: N-terminal GST; dsDNA, one strand shown
# Sequence of SPIB (Q01892 whole entry): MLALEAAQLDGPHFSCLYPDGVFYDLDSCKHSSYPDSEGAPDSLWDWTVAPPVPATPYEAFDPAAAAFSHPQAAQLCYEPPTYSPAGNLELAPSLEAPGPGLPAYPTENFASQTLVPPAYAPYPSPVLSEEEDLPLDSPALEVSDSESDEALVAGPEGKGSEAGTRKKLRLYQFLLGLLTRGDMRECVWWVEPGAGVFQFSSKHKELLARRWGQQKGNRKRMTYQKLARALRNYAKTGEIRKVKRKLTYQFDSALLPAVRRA
# Summary of the method: as §1
# ELK3 = target: T6, ELK3 (Homo sapiens, UniProt P41970 1-407); conditions: protein: recombinant; tags: N-terminal GST; dsDNA, one strand shown
# T6 sequence: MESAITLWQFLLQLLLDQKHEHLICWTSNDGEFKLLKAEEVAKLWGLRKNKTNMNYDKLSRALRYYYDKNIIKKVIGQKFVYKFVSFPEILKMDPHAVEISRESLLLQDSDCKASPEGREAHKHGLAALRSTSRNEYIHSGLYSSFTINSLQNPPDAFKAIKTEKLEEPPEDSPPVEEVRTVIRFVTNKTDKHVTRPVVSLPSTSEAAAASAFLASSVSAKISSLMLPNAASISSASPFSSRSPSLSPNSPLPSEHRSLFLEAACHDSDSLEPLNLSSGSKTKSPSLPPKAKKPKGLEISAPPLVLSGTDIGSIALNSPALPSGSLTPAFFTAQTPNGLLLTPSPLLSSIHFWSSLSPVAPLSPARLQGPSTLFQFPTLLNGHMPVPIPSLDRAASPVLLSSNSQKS
# Summary of the method: as §1
# FEV = target: T7, FEV (Homo sapiens, UniProt Q99581 1-238); conditions: protein: recombinant; tags: N-terminal GST; dsDNA, one strand shown
# T7 sequence: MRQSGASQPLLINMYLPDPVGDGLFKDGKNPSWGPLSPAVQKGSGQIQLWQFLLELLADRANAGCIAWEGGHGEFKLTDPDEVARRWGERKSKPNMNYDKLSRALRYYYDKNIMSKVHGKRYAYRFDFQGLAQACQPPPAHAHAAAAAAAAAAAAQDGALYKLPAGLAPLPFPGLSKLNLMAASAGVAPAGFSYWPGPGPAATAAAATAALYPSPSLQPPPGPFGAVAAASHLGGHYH
# Summary of the method: as §1
# ETV5 = ETV5 (Homo sapiens, UniProt P41161 1-510); conditions: protein: recombinant; tags: N-terminal GST; dsDNA, one strand shown
# Sequence of ETV5 (P41161 whole entry): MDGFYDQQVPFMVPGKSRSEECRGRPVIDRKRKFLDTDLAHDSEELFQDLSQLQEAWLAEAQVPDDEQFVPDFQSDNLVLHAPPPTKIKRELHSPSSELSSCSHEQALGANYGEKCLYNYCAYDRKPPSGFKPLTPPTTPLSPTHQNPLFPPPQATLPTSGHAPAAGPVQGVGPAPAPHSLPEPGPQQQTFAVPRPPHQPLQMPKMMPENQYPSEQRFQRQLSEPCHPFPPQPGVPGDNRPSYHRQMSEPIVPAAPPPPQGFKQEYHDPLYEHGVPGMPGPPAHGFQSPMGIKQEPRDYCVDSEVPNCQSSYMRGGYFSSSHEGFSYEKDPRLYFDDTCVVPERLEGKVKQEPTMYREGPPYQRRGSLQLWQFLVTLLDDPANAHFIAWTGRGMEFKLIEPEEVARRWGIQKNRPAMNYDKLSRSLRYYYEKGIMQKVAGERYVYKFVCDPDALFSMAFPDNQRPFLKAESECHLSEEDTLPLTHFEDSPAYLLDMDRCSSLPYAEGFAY
# Summary of the method: as §1
# HSF1 = HSF1 (Homo sapiens, UniProt Q00613 1-529); conditions: protein: recombinant; tags: N-terminal GST; chain copies: 3; dsDNA, one strand shown
# Sequence of HSF1 (Q00613 whole entry): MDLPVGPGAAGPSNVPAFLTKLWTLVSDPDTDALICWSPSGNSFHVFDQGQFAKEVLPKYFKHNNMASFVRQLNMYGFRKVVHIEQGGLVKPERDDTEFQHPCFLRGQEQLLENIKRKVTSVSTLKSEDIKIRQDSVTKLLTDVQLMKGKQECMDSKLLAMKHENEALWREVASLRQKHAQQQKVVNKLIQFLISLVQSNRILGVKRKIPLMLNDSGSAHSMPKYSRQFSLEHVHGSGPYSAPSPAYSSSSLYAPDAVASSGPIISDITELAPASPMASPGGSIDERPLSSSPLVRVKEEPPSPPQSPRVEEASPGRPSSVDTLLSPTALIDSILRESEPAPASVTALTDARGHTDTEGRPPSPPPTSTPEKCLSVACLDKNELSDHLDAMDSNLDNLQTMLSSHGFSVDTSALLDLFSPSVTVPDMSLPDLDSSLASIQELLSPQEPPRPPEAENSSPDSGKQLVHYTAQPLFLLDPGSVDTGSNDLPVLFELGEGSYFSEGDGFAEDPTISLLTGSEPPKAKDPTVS
# Summary of the method: as §1
# SPIC = target: T8, SPIC (Homo sapiens, UniProt Q8N5J4 1-248); conditions: protein: recombinant; tags: N-terminal GST; dsDNA, one strand shown
# T8 sequence: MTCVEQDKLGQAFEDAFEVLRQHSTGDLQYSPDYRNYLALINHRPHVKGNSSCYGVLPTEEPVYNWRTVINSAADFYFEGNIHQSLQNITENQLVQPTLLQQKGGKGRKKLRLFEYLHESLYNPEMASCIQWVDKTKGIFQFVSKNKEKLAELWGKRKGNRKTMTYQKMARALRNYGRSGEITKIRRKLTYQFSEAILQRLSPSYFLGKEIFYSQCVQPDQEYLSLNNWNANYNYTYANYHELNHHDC
# Summary of the method: as §1
# ELF4 = ELF4 (Homo sapiens, UniProt Q99607 1-663); conditions: protein: recombinant; tags: N-terminal GST; dsDNA, one strand shown
# Sequence of ELF4 (Q99607 whole entry): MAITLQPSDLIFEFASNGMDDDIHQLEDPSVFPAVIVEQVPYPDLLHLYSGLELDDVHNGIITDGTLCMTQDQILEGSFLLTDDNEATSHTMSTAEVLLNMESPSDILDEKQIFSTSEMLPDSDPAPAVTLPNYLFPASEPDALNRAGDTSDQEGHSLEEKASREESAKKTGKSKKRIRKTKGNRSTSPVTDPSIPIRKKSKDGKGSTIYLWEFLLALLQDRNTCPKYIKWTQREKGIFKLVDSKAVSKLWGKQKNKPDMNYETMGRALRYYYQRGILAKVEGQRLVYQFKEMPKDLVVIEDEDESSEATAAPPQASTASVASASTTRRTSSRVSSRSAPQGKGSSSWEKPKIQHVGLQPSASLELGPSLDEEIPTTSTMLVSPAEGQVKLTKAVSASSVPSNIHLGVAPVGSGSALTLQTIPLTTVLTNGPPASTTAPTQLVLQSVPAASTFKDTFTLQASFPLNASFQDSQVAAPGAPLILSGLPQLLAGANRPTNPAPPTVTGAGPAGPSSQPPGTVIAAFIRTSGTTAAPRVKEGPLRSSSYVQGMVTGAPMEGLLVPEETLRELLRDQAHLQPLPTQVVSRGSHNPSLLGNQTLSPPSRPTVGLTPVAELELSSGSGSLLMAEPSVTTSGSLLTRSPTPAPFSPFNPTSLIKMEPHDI
# Summary of the method: as §1
# ELK4 = target: T9, ELK4 (Homo sapiens, UniProt P28324-2 1-405); conditions: protein: recombinant; tags: N-terminal GST; dsDNA, one strand shown
# T9 sequence: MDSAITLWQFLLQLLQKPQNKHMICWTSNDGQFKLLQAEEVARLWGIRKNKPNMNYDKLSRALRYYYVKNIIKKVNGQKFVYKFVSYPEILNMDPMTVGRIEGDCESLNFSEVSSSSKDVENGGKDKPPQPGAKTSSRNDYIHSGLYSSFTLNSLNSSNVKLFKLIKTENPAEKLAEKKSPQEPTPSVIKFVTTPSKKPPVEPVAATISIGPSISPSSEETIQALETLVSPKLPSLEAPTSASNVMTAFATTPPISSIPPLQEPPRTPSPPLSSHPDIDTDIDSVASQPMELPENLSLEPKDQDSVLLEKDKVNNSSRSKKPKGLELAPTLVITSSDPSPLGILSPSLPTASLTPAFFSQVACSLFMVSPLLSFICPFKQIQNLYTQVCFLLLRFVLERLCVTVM
# Summary of the method: as §1
# ETV2 = target: T10, ETV2 (Homo sapiens, UniProt O00321 1-342); conditions: protein: recombinant; tags: N-terminal GST; dsDNA, one strand shown
# T10 sequence: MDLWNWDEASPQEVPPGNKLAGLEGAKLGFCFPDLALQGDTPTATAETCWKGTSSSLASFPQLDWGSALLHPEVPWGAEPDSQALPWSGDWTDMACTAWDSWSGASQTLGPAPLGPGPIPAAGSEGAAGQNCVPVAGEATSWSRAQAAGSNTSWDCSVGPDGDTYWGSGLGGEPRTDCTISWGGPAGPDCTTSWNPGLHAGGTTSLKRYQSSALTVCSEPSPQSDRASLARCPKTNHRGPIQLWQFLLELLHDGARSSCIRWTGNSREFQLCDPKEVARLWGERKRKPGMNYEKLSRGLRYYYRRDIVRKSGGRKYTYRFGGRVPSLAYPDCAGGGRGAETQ
# Summary of the method: as §1
# ELF3 = target: T11, ELF3 (Homo sapiens, UniProt P78545 1-371); conditions: protein: recombinant; tags: N-terminal GST; dsDNA, one strand shown
# T11 sequence: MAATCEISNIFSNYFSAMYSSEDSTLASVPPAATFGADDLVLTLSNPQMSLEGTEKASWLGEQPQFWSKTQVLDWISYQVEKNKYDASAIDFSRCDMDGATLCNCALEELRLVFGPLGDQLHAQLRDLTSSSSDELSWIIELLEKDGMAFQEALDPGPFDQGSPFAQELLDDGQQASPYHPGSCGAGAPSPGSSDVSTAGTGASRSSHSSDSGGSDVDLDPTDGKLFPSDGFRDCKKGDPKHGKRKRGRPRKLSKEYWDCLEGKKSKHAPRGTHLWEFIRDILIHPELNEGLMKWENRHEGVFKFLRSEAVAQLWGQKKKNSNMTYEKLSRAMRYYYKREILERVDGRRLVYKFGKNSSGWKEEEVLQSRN
# Summary of the method: as §1
# CRX = CRX (Homo sapiens, UniProt O43186 1-299); conditions: protein: recombinant; tags: N-terminal GST; dsDNA, one strand shown
# Sequence of CRX (O43186 whole entry): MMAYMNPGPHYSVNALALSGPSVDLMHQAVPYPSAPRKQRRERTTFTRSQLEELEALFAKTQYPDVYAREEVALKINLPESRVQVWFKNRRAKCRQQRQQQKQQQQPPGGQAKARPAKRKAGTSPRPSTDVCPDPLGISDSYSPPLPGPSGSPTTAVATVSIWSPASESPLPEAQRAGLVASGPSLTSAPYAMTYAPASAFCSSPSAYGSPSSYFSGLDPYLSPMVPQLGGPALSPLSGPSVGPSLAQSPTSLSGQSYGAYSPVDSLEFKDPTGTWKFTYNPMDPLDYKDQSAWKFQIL
# Summary of the method: as §1
# ETV1 = ETV1 (Homo sapiens, UniProt P50549 1-477); conditions: protein: recombinant; tags: N-terminal GST; dsDNA, one strand shown
# Sequence of ETV1 (P50549 whole entry): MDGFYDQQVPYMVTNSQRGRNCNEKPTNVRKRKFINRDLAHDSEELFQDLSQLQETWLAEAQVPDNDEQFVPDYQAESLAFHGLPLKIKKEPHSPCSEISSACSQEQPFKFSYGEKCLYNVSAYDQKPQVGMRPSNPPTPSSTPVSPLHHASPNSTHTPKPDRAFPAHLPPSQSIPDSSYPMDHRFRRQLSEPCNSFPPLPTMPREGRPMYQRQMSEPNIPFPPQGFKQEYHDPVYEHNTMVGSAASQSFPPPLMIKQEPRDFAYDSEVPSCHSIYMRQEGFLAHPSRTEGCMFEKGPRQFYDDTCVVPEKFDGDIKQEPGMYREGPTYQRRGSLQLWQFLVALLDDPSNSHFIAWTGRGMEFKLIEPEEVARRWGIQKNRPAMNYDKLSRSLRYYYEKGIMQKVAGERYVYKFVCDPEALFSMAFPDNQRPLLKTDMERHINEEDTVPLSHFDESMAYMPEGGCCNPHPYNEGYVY
# Summary of the method: as §1
sequence,measurement,setting,value
CTAACA,binding signal,FLI1,"1.28 fold enrichment (6-mer frequency, TF over GST control)"
same,binding signal,ELK1,"1.24 fold enrichment (6-mer frequency, TF over GST control)"
same,binding signal,GABPA,"1.16 fold enrichment (6-mer frequency, TF over GST control)"
same,binding signal,ERG,"1.21 fold enrichment (6-mer frequency, TF over GST control)"
same,binding signal,ELF1,"1.25 fold enrichment (6-mer frequency, TF over GST control)"
same,binding signal,EHF,"1.21 fold enrichment (6-mer frequency, TF over GST control)"
same,binding signal,SPI1,"1.24 fold enrichment (6-mer frequency, TF over GST control)"
same,binding signal,SPIB,"1.17 fold enrichment (6-mer frequency, TF over GST control)"
same,binding signal,ELK3,"1.15 fold enrichment (6-mer frequency, TF over GST control)"
same,binding signal,FEV,"1.2 fold enrichment (6-mer frequency, TF over GST control)"
same,binding signal,ETV5,"1.26 fold enrichment (6-mer frequency, TF over GST control)"
same,binding signal,HSF1,"1.08 fold enrichment (6-mer frequency, TF over GST control)"
same,binding signal,SPIC,"1.26 fold enrichment (6-mer frequency, TF over GST control)"
same,binding signal,ELF4,"1.2 fold enrichment (6-mer frequency, TF over GST control)"
same,binding signal,ELK4,"1.17 fold enrichment (6-mer frequency, TF over GST control)"
same,binding signal,ETV2,"1.21 fold enrichment (6-mer frequency, TF over GST control)"
same,binding signal,ELF3,"1.28 fold enrichment (6-mer frequency, TF over GST control)"
same,binding signal,CRX,"1.2 fold enrichment (6-mer frequency, TF over GST control)"
same,binding signal,ETV1,"1.15 fold enrichment (6-mer frequency, TF over GST control)"
